IL1B secr inh – blocks inflammasome-driven IL-1 beta release. THP-1 LPS/ATP IL-1B secretion, AlphaLISA, 16 h; active compounds read low. activity change, % at 57.5 µM. actives 4.7% (n = 360,000); in the data active = activity change below about -50%; inconclusive = mostly about -30% to -49%; also: % is scaled to controls: 0 for no effect and ±100 for the full control effect
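Secreted IL-1B measured by AlphaLISA bead assay after 16 h compound exposure of THP-1 cells; compounds (final up to 57.5 uM) added 1 h before LPS (250 ng/mL) and ATP (1.25 mM) stimulation; lower signal means less secretion.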
DT40 TDP1 CPT – DT40-hTDP1 cell growth loss with CPT. AID 686979. actives 12% (n = 420,000). Potency, µM (titrated, usually from 46.2 µM), without a hit: at the highest dose activity change, negative = growth inhibition, actives largely listed as inhibitors. chicken DT40 Tdp1-/-;hTDP1 cells + 20 nM CPT, ATP luminescence, 48 h; also: potency is read from the fitted curve at half-maximal effect; % is scaled to controls: 0 for no effect and ±100 for the full control effect; nearly all actives have a fitted effect of over 55% in size
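Chicken DT40 Tdp1-/- cells complemented with human TDP1, 400 cells/well, exposed to compounds plus 20 nM camptothecin for at least 48 h at 37 C; viability read as ATP content by CellTiter-Glo luminescence.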
DT40 TDP1 no CPT – qHTS for Inhibitors of human tyrosyl-DNA phosphodiesterase 1 (TDP1): qHTS in cells in absence of CPT | DT40 Tdp1-/- hTDP1 cells, no CPT, ATP luminescence, 48 h | Potency, µM (top dose mostly 46.2 µM), for the others: top-dose activity change, negative = growth inhibition, most hits filed as inhibitors | actives 15% (n = 420,000) | AID 686978, 2013; also: potency is read from the fitted curve at half-maximal effect; % is scaled to controls: 0 for no effect and ±100 for the full control effect; nearly all actives have a fitted effect of over 55% in size
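Luminescent ATP content (CellTiter-Glo) served as the growth readout. Knockout chicken DT40 cells expressing human TDP1 were exposed to compounds without camptothecin for a minimum 48 hr at 37 °C.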
TGFb inhibitor – TGF-b pathway inhibition | HepG2 CAGA-GFP TGF-b/SMAD3 reporter, GFP fluorescence, 18 h; TGF-beta stimulated, 500 pg/mL final | actives 1.2% (n = 410,000) | Potency, µM (top dose mostly 46.1 µM), for the others: top-dose activity, negative = inhibition, hits mostly inhibitors | AID 588855; also: potency is read from the fitted curve at half-maximal effect; % is scaled to controls: 0 for no effect and ±100 for the full control effect; nearly all actives have a fitted effect of over 65% in size
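HEPG2 CAGA-GFP, 1000 cells/well; 2 h settle, 37 C; cpd via pin tool; TGF-b 500 pg/mL final; 18 h, 37 C; GFP imaging ex488/em500-530; %Activity normalised to -TGF-b and +DMSO controls; CRC fit, curve class.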
TDP1 inh – blocks human tyrosyl-DNA phosphodiesterase 1; recombinant TDP1, AlphaScreen DNA substrate cleavage; Potency, µM (series often up to 130 µM), without a hit: top-dose activity change, negative = inhibition, hits mostly inhibitors; Q9NUW8; actives 0.28% (n = 350,000); also: potency is read from the fitted curve at half-maximal effect; % is scaled to controls: 0 for no effect and ±100 for the full control effect; nearly all actives have a fitted effect of over 40% in size
Target sequence (Q9NUW8 whole entry, looked up): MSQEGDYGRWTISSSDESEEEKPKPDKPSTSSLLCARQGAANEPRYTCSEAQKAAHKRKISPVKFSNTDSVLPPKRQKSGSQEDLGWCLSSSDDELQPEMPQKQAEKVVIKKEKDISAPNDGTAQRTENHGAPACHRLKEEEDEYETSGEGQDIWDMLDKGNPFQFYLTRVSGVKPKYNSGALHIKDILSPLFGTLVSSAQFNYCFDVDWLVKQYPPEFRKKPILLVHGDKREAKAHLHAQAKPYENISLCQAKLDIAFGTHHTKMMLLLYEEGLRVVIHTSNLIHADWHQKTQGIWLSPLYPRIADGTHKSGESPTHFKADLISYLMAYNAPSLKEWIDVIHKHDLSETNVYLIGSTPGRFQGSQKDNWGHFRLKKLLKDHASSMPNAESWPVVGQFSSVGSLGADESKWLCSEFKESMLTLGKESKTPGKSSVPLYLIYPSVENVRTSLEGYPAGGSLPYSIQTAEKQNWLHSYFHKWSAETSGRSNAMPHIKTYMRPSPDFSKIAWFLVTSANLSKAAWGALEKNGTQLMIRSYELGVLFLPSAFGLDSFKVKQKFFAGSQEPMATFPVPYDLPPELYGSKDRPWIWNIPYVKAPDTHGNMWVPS
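Steps: enzyme plus compound, 15 min RT; add biotin/phosphotyrosine-FITC oligonucleotide (15 nM final), react 5 min; add donor/acceptor beads (10 ug/ml final), 10 min; read AlphaScreen. Tdp1 at 1 nM final.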
HepG2 tox – counter-screen for TGF-b inhibitors: cytotoxicity in HepG2 cells. actives 0.76% (n = 410,000). Potency, µM (doses to about 46.1 µM), for the others: top-dose activity change, negative = cytotoxicity, usual class: cytotoxic. HepG2 CAGA-GFP viability, ATP luminescence, 18 h. AID 588856; also: potency is read from the fitted curve at half-maximal effect
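CellTiter-Glo luminescence gave cytotoxicity after 18 hours at 37 degrees C. The cells were HepG2 CAGA-GFP in 1% FBS DMEM, stimulated with 500 pg/mL TGF-beta after compound addition. %Activity was normalised to no-cell wells (complete cell-killing) and DMSO (no toxicity), and curves were fitted and classified.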
Starred values were filed as active, the others as inactive; ? = inconclusive; . = no result given; [ ] = remark or other dose. Sampled rows, rich in hits. Any-hit rate of the full collection: about 18%. Unless noted, calls follow the shape of the dose curve; as a rule, active = well fitted curve in the direction sought with a large enough effect; inconclusive = small, poorly fitted or top-dose-only effect, or another doubt; inactive = no such curve, though single readings can be large; an effect the other way counts as inactive or inconclusive.

SMILES	IL1B secr inh	DT40 TDP1 CPT	DT40 TDP1 no CPT	TGFb inhibitor	TDP1 inh	HepG2 tox
O=C(O)C1C2C=CC3(O2)C1C(=O)N1c2ccccc2C2OCCC2C13 (centres undefined)	17	-3%	0%	-17%	40µM*	-24%
c1cncc(-c2ccc3ncnc(N4CCNCC4)c3c2)c1	.	?	?	.	-3%[56.1 µM]	.
Cc1cc(Nc2ccccc2Cl)n2nnnc2n1	-2	-4%	-7%	-6%	-2%	-3%
COc1cc(N(C)C)c(OC)cc1/C=C1\Cc2ccccc2C1=O	.	?	11µM*	33%	.	-8%
O=C(CCCc1nc(-c2ccc(Cl)cc2)no1)Nc1cccnc1	35	16µM*	15µM*	?	5%	-3%
COc1ccc(NC(=O)c2c(NC(=O)CNCc3ccco3)sc3c2CCC3)c(OC)c1	-1	?	21µM*	-8%	3%	1%
Cc1ccc2ccccc2c1C(O)c1ncc(-c2ccc(Cl)cc2)[nH]1 (centres undefined)	13	?	8.2µM*	?	.	-22%
CC(C)C(=O)NC(Nc1cc(C(F)(F)F)ccc1Cl)C(Cl)(Cl)Cl (centres undefined)	23	?	26µM*	-25%	0%	-28%
Cn1nc(C(F)(F)F)c(-c2ccc(Br)cc2)c1NC(=O)c1cccnc1	3	?	13µM*	?	3%	-86%
CN1CCN(c2ncnc3c2c(-c2ccccc2)cn3-c2ccc(F)cc2)CC1	-207*	18µM*	5.2µM*	?	5%	4%
Cc1ccc(OCC(=O)Nc2cc(-c3nc4ccccc4[nH]3)ccc2C)c(C)c1	.	.	.	-5%	-1%	-4%
Cc1nc2ccccc2c(=O)n1/N=C/c1ccccn1	-8	1%	-23%	0%	-2%	-10%
CC(=Nc1ccccc1)C1=C(O)C(Cc2ccc(O)cc2)NC1=O (centres undefined)	31	0.018µM*	0.0082µM*	?	.	-5%
Cc1ccc(NC(=O)CN(C)Cc2c(O)ccc3ccccc23)cc1	-101*	-7%	?	?	11%	-31%
COC(=O)c1cn(C(=O)c2cccc(C)c2)c2ccccc12	-11	-5%	-2%	-12%	0%	5%
O=C(OCc1c(-c2ccccc2)ncc2ccccc12)c1cccc(Br)c1	-18	-15%	?	-12%	-3%	0%
O=C(O)CC(c1ccc(F)cc1F)N1Cc2ccccc2C1=O (centres undefined)	2	35%	15%	11%	.	7%
NC(=O)CN1C(=O)C(O)(CC(=O)c2ccccc2O)c2ccccc21 (centres undefined)	5	-11%	-20%	-4%	5%	13%
Cc1ccc(CN(Cc2ccco2)C(=O)c2oc3ccc(C)cc3c2C)cc1	.	?	15µM*	?	4%	-27%
COC(=O)c1ccc(N2C(=O)Cc3cc(OC)c(OC)cc3C2c2ccc(F)cc2)cc1 (centres undefined)	.	15µM*	?	-31%	11%	-22%
Cc1cccc2sc(N(Cc3cccnc3)C(=O)COc3ccccc3)nc12	.	-25%	-13%	-26%	8%	-48%
COc1c(OC2OC(C(=O)O)C(O)C(O)C2O)cc(O)c2c(=O)cc(-c3ccccc3)oc12 (centres undefined)	11	5%	6%	-13%	.	-2%
O=C(COc1ccc2ccccc2c1Br)N1CCCCC1	20	?	3%	-16%	0%	-9%
Cc1ccc2c3c1C1(C(=O)N3C(C)(C)CC2C)C(C#N)=C(N)Oc2cc(O)ccc21 (centres undefined)	?	-23%	0%	?	4%	-38%
CCN(CC)S(=O)(=O)c1ccc(C(=O)Nc2nnc(NC(=S)Nc3ccccc3)s2)cc1	5	?	23µM*	-4%	6%	-14%
SMILES	IL1B secr inh	DT40 TDP1 CPT	DT40 TDP1 no CPT	TGFb inhibitor	TDP1 inh	HepG2 tox
Cc1ccc2c(c1)S(=O)(=O)c1ccc3ccccc3c1N2	9	-1%	2%	-3%	.	-5%
CCOc1ccc(C=Nc2ccc(/C=C/c3ccnc4ccccc34)cc2)cc1OCC	.	16µM*	10µM*	-16%	.	-33%
CC(C)(C)OC(=O)N1CCC(c2c(C(=O)NCCN3CCOCC3)cnn2-c2ccccc2)CC1	.	5.8µM*	5.8µM*	1%	-2%	7%
COc1cc(CNc2ccc3[nH]c(=O)[nH]c3c2)cc(Cl)c1OCc1ccccc1F	.	12µM*	8.2µM*	-7%	4%	-15%
O=C(COc1ccc2c3c(c(=O)oc2c1)CCC3)N[C@@H](Cc1ccccc1)C(=O)O	11	10%	4%	6%	.	2%
Fc1ccc2nc(N3CCCC3)sc2c1	28	7%	3%	-5%	1%	3%
COC(=O)Nc1ccc(S(=O)(=O)N2CCCC(C(=O)N3CC(C)OC(C)C3)C2)cc1 (centres undefined)	25	?	-22%	-17%	.	-2%
CCOC(=O)CCS(=O)(=O)c1ccc(-c2ccc(S(=O)(=O)CCC(=O)OCC)cc2)cc1	-99*	-13%	-12%	-14%	3%	0%
COc1cc(Cn2c(-c3nonc3N)nc3ccccc32)ccc1C	7	2.9µM*	4.1µM*	-28%	5%	-28%
O=C(NC1CCCC1)C1C(c2ccc(C(F)(F)F)cc2)=Nc2ccccc2N1C(=O)c1ccccc1 (centres undefined)	43	?	?	.	.	.
O=C(COC(=O)COc1ccccc1[N+](=O)[O-])Nc1ccc(S(=O)(=O)N2CCCCC2)cc1	1	0%	-18%	0%	4%	1%
Cc1ccc(Nc2nc(N)nc(CSC(=S)N3CCOCC3)n2)cc1	?	-4%	?	2%	0%	-30%
CC(=O)c1ccc(S(=O)(=O)N2CCN(c3nc(-c4cccnc4)nc4ccccc34)CC2)cc1	-13	21µM*	?	-2%	0%	-16%
COc1cc(C2N=C(N)Nc3nc4ccccc4n32)ccc1OCCC(C)C (centres undefined)	.	23µM*	18µM*	-1%	1%	-7%
O=C(NC1CCCCCCC1)c1c(O)c2ccccc2[nH]c1=O	-14	?	-21%	-1%	2%	-1%
